Reference: ChEMBL document CHEMBL3433997, “St. Jude Leishmania screening dataset” (2016)

molecular target: Hexose transporter 1 (Plasmodium falciparum) (UniProt O97467); test: ST_JUDE_LEISH: Cytotoxicity at 2uM final concentration against transgenic Leishmania Mexicana promastigotes LmPfHT that are glucose transport deficient and complemented with the Plasmodium falciparum hexose transporter. Activity is measured by DNA content using SYBR green in vitro; assay type: functional

Row | SMILES | inhibition
1 | CCCc1cc(N2CCC(N(CC)CC)C2)nc(Nc2ccc(OC)cc2)n1 (stereo not given) | 3.72%
2 | COCCN1CCN(Cc2ccc(-c3ccc(-c4nc5cc(F)ccc5[nH]4)cc3)cc2)CC1 | 3%
3 | Nc1c2c(nc3ccc(Oc4ccc(Br)cc4Br)cc13)CCCC2 | 84.6%
4 | O=C(Nc1ccc(-c2nc3ccccc3[nH]2)cc1)c1ccc(Cl)s1 | 2.35%
5 | CCc1cn(CCc2ccccc2)c2ccc(C(=O)N[C@@H](Cc3ccccc3)[C@H](O)CNC(C)(C)CCCC(C)C)cc12 | -1.07%
6 | O=C(NCC1CC1)C1CCN(C(c2ccccc2)c2cc(F)cc(F)c2)CC1 (stereo not given) | 3.92%
7 | COc1cc2nc(N3CCC(CNC(=O)c4ccc(-c5ccc(Cl)cc5)cc4)CC3)nc(N)c2cc1OC | 8.03%
8 | Cc1ccccc1C1CCN(C2CCC(NC(=O)c3cc(-c4ccccc4)oc3C)CC2)CC1 (stereo not given) | 0.71%
9 | O=C(Nc1ccc(Cn2ncc(N3CCCNCC3)c(Cl)c2=O)cc1)Nc1ccc(C(F)(F)F)cc1 | 4.5%
10 | Cc1cc(N[C@@H](Cc2ccccc2)C(=O)Nc2ccccc2)nc(NCCc2ccccc2)n1 | 5.68%
11 | Nc1nccc2ccc(-c3ccc(Oc4ccccc4)cc3)cc12 | 15.8%
12 | Cc1cccc(C(=O)Nc2ccc(N3CCCN(Cc4cccc(O)c4)CC3)cc2)c1 | 3.72%
13 | O=C(Nc1ccc(-c2cccc(-c3nc4cc(F)ccc4[nH]3)c2)cc1)c1cnn2cccnc12 | 3.22%
14 | COc1ccc(OC)c(NC(=O)CSc2nc(-c3ccccc3Cl)ns2)c1 | 0.98%
15 | Cc1cc(-c2nc3cc(C(=N)N)ccc3[nH]2)c(C)cc1-c1nc2cc(C(=N)N)ccc2[nH]1 | 3.95%
16 | O=C(Cn1c(CCc2cccc(F)c2F)nc(=O)c2ccccc21)N(Cc1ccc(-c2ccc(C(F)(F)F)cc2)cc1)C1CCN(C2CCSCC2)CC1 | -2.32%
17 | Cc1[nH]c(C)c(-c2ccc(-c3ccc(C(F)(F)F)cc3C(F)(F)F)nc2)c(=O)c1Br | -2.4%
18 | Oc1ccc2ccccc2c1CNC1CCCCCC1 | 1.51%
19 | CCCCOC(=O)c1ccc(NC(=O)Nc2ccc(Cn3ncc(N4CCCNCC4)c(Cl)c3=O)cc2)cc1 | 10.1%
20 | CC(C)Nc1nc(NC2CCCCC2)nc(N2CCCCCCC2)n1 | 17.4%

Row | SMILES | inhibition
21 | Cc1cccc(C)c1CNc1ccnc2cc(Br)ccc12 | 8.34%
22 | CCNc1cc(C(=O)N[C@@H](Cc2ccccc2)[C@H](O)CNCc2cccc(OC)c2)c(OC)c(N2CCCCS2(=O)=O)c1 | 2.79%
23 | CCNC(=O)N1CCN(c2nc(-c3ccccc3)nc(COC)c2Cc2ccc(C)cc2)CC1 | -1.41%
24 | CCNc1cc(C(=O)N[C@@H](Cc2ccccc2)[C@H](O)CNC2CCCC2)cc(N2CCCC2=O)c1 | 3.77%
25 | Cc1nc(O)c2c(ccc3ccc(CN(C)c4ccc(C(=O)N[C@@H](CCC(=O)O)C(=O)O)cc4)cc32)n1 | -0.69%
26 | N#Cc1ccc2c(c1)CN(CCCCNC(=O)c1ccc(-c3ccccc3)cc1)CC2 | 3.16%
27 | O=C(/C=C/c1ccc(Cl)c(Cl)c1)N1CCC(C(O)CN2CCC(c3c[nH]c4ccccc34)CC2)CC1 (stereo not given) | 1.82%
28 | O=C(Nc1ccc(Br)c(Cl)c1)c1cc([N+](=O)[O-])cc2cn[nH]c12 | -0.77%
29 | Cn1ncc2c3c(CCN4CCC(NCc5cc6c(cn5)OCCO6)CC4)c(Cl)cnc3ccc21 | 1.93%
30 | CC1CCN(c2nc(C(=O)Nc3cccc4c3CCCC4)c(C(C)C)s2)CC1 | 4.73%
31 | O=C(NCCc1ccccc1F)c1ccc(N2CCN(c3ccncc3)CC2)cn1 | 9.09%
32 | Cc1cccc2nc(-c3ccc(-c4ccc(CNCc5cccc(N)c5)cc4)cc3)[nH]c12 | 30.9%
33 | Cc1cc(C2CCN(CCCCNC(=O)c3ccc(-c4ccc(C(F)(F)F)cc4)cc3)CC2)c(C)cc1OCCOC1CCCCO1 (stereo not given) | -0.6%
34 | Cc1ccccc1CNc1noc(-c2sccc2Br)n1 | -1.49%
35 | Cc1cc(NC(=O)c2coc3cc(F)c(N4CC(C)N(C)C(C)C4)cc23)cnc1-c1ccc(C#N)cc1 (stereo not given) | -1%
36 | CCN(CC)CCNC(=O)c1ccc(NC(=O)c2oc3c(Cl)cccc3c2C)cc1 | 8.3%
37 | Cn1cnc(-c2ccc3c(c2)CCN(CCC2CCC(NC(=O)/C=C/c4ccc(F)cc4)CC2)CC3)c1 (stereo not given) | 70.5%
38 | O=C(/C=C/c1ccc(Cl)c(Cl)c1)NCCCCCN1CCC(C(=O)Nc2ccc(F)c(Cl)c2)CC1 | 1.87%
39 | Nn1c(=O)oc2ccc(Cl)cc2c1=O | 10.4%
40 | COc1ccc(CN(C)CCCc2ccc(NC(=O)Cc3ccc4nc(-c5ccccc5)ccc4c3)cc2)cc1OC | 11.1%

molecular target: Glucose transporter (Leishmania mexicana) (UniProt O61059); test: ST_JUDE_LEISH: Cytotoxicity at 2uM final concentration against transgenic Leishmania Mexicana promastigotes LmGT2 that are glucose transport deficient and complemented with the L. Mexicana glucose transporter 2. Activity is measured by DNA content using SYBR green in vitro; assay type: functional

Row | SMILES | inhibition
41 | CCCc1cc(N2CCC(N(CC)CC)C2)nc(Nc2ccc(OC)cc2)n1 (stereo not given) | 1.91%
42 | COCCN1CCN(Cc2ccc(-c3ccc(-c4nc5cc(F)ccc5[nH]4)cc3)cc2)CC1 | 0.87%
43 | Nc1c2c(nc3ccc(Oc4ccc(Br)cc4Br)cc13)CCCC2 | 57.4%
44 | O=C(Nc1ccc(-c2nc3ccccc3[nH]2)cc1)c1ccc(Cl)s1 | 1.71%
45 | CCc1cn(CCc2ccccc2)c2ccc(C(=O)N[C@@H](Cc3ccccc3)[C@H](O)CNC(C)(C)CCCC(C)C)cc12 | -2.99%
46 | O=C(NCC1CC1)C1CCN(C(c2ccccc2)c2cc(F)cc(F)c2)CC1 (stereo not given) | -1.03%
47 | COc1cc2nc(N3CCC(CNC(=O)c4ccc(-c5ccc(Cl)cc5)cc4)CC3)nc(N)c2cc1OC | 9.81%
48 | Cc1ccccc1C1CCN(C2CCC(NC(=O)c3cc(-c4ccccc4)oc3C)CC2)CC1 (stereo not given) | -1.44%
49 | O=C(Nc1ccc(Cn2ncc(N3CCCNCC3)c(Cl)c2=O)cc1)Nc1ccc(C(F)(F)F)cc1 | -0.44%
50 | Cc1cc(N[C@@H](Cc2ccccc2)C(=O)Nc2ccccc2)nc(NCCc2ccccc2)n1 | 0.11%
51 | Nc1nccc2ccc(-c3ccc(Oc4ccccc4)cc3)cc12 | 12.2%
52 | Cc1cccc(C(=O)Nc2ccc(N3CCCN(Cc4cccc(O)c4)CC3)cc2)c1 | 2.78%
53 | O=C(Nc1ccc(-c2cccc(-c3nc4cc(F)ccc4[nH]3)c2)cc1)c1cnn2cccnc12 | 0.84%
54 | COc1ccc(OC)c(NC(=O)CSc2nc(-c3ccccc3Cl)ns2)c1 | -1.15%
55 | Cc1cc(-c2nc3cc(C(=N)N)ccc3[nH]2)c(C)cc1-c1nc2cc(C(=N)N)ccc2[nH]1 | 0.94%
56 | O=C(Cn1c(CCc2cccc(F)c2F)nc(=O)c2ccccc21)N(Cc1ccc(-c2ccc(C(F)(F)F)cc2)cc1)C1CCN(C2CCSCC2)CC1 | 3.92%
57 | Cc1[nH]c(C)c(-c2ccc(-c3ccc(C(F)(F)F)cc3C(F)(F)F)nc2)c(=O)c1Br | 0.14%
58 | Oc1ccc2ccccc2c1CNC1CCCCCC1 | 1.96%
59 | CCCCOC(=O)c1ccc(NC(=O)Nc2ccc(Cn3ncc(N4CCCNCC4)c(Cl)c3=O)cc2)cc1 | 7.4%
60 | CC(C)Nc1nc(NC2CCCCC2)nc(N2CCCCCCC2)n1 | 11.6%

Row | SMILES | inhibition
61 | Cc1cccc(C)c1CNc1ccnc2cc(Br)ccc12 | 5.92%
62 | CCNc1cc(C(=O)N[C@@H](Cc2ccccc2)[C@H](O)CNCc2cccc(OC)c2)c(OC)c(N2CCCCS2(=O)=O)c1 | 2.16%
63 | CCNC(=O)N1CCN(c2nc(-c3ccccc3)nc(COC)c2Cc2ccc(C)cc2)CC1 | 3.78%
64 | CCNc1cc(C(=O)N[C@@H](Cc2ccccc2)[C@H](O)CNC2CCCC2)cc(N2CCCC2=O)c1 | 3.46%
65 | Cc1nc(O)c2c(ccc3ccc(CN(C)c4ccc(C(=O)N[C@@H](CCC(=O)O)C(=O)O)cc4)cc32)n1 | -1.57%
66 | N#Cc1ccc2c(c1)CN(CCCCNC(=O)c1ccc(-c3ccccc3)cc1)CC2 | 3.99%
67 | O=C(/C=C/c1ccc(Cl)c(Cl)c1)N1CCC(C(O)CN2CCC(c3c[nH]c4ccccc34)CC2)CC1 (stereo not given) | 0.09%
68 | O=C(Nc1ccc(Br)c(Cl)c1)c1cc([N+](=O)[O-])cc2cn[nH]c12 | 1.08%
69 | Cn1ncc2c3c(CCN4CCC(NCc5cc6c(cn5)OCCO6)CC4)c(Cl)cnc3ccc21 | -0.85%
70 | CC1CCN(c2nc(C(=O)Nc3cccc4c3CCCC4)c(C(C)C)s2)CC1 | 6.09%
71 | O=C(NCCc1ccccc1F)c1ccc(N2CCN(c3ccncc3)CC2)cn1 | 8.65%
72 | Cc1cccc2nc(-c3ccc(-c4ccc(CNCc5cccc(N)c5)cc4)cc3)[nH]c12 | 14.9%
73 | Cc1cc(C2CCN(CCCCNC(=O)c3ccc(-c4ccc(C(F)(F)F)cc4)cc3)CC2)c(C)cc1OCCOC1CCCCO1 (stereo not given) | 2.21%
74 | Cc1ccccc1CNc1noc(-c2sccc2Br)n1 | -1.5%
75 | Cc1cc(NC(=O)c2coc3cc(F)c(N4CC(C)N(C)C(C)C4)cc23)cnc1-c1ccc(C#N)cc1 (stereo not given) | -1.53%
76 | CCN(CC)CCNC(=O)c1ccc(NC(=O)c2oc3c(Cl)cccc3c2C)cc1 | 7.44%
77 | Cn1cnc(-c2ccc3c(c2)CCN(CCC2CCC(NC(=O)/C=C/c4ccc(F)cc4)CC2)CC3)c1 (stereo not given) | 60.9%
78 | O=C(/C=C/c1ccc(Cl)c(Cl)c1)NCCCCCN1CCC(C(=O)Nc2ccc(F)c(Cl)c2)CC1 | 1.53%
79 | Nn1c(=O)oc2ccc(Cl)cc2c1=O | 10%
80 | COc1ccc(CN(C)CCCc2ccc(NC(=O)Cc3ccc4nc(-c5ccccc5)ccc4c3)cc2)cc1OC | 6.65%
